A selection: hits, their analogues and other compounds. The true share with any hit is near 2.8%.
POLH inh – inhibitors of human DNA polymerase eta. recombinant Pol eta, fluorescent DNA replication assay. Potency, µM (highest dose often 114 µM), most hits filed as inhibitors. AID 588591. Q9Y253. hit rate 1.2% among 390,000
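Pol eta at 10 nM preincubated with compounds 15 min at room temperature; reaction started with fluorescent substrate (50 nM final) and read kinetically at 0 and 10 min.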
WRN helicase inh – inhibitors of human WRN helicase; hit rate 0.46% among 360,000; WRN helicase unwinding, fluorescent forked duplex, kinetic; Potency, µM (titrated, usually from 114 µM), hits mostly inhibitors; further: nearly all actives have a fitted effect of over 55% in size
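Kinetic fluorescence helicase assay: unwinding of a quenched forked DNA duplex (100 nM final) with 2 mM ATP final raises red fluorescence (525/598 nm). Compounds sat 15 min at room temperature with 20 nM WRN beforehand.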
POLI inh – inhibitors of human DNA polymerase iota; hit rate 1% among 390,000; Potency, µM (doses to about 115 µM), hits mostly inhibitors; AID 588590; Q9UNA4; Pol iota fluorescent replication assay, 10 min
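Fluorescent replication assay read twice, at 0 min and 10 min after adding 50 nM (final) substrate. Enzyme (10 nM) and compounds were first incubated 15 min at room temperature; enzyme-free buffer wells were negative controls.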
PI5P4Ka inh – PI5P4K alpha (human) kinase inhibition; P48426; PI5P4Kalpha enzyme, ADP-Glo luminescence, 60 min; hits give low values; max response, %; hit rate 1.2% among 330,000; active means max response of -50% or lower; inconclusive means between -30% and -50%; inactive means -30% or higher; further: value at the top dose of about 77 µM
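Compounds were pin-transferred onto PI5P4Kalpha and substrate in HEPES pH 7.4 buffer with EGTA, CHAPS and 5% DMSO. ATP (5 microM final) started the reaction, which ran 60 minutes at room temperature before ADP-Glo detection.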
Pol beta inh – inhibitors of human DNA polymerase beta; P06746; Pol beta primer extension/strand displacement, fluorescence kinetic; Potency, µM (titrated, usually from 114 µM), usual class: inhibitors; hit rate 1.3% among 340,000; AID 485314
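10 nM enzyme + cpd, 15 min RT; start with substrate 50 nM final; read 0 min and after 10 min RT. Corrected, normalized data; 4-parameter Hill curve fit.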
POLK inh – blocks human DNA polymerase kappa activity | Q9UBT6 | purified Pol kappa, fluorescent DNA synthesis assay, 10 min | Potency, µM (highest dose often 107 µM), actives largely listed as inhibitors | hit rate 0.53% among 400,000 | AID 588579
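First, compounds were pin-transferred onto 10 nM Pol kappa. After 15 min at room temperature, substrate was added to 50 nM final. Fluorescence was then measured kinetically at 0 and 10 min.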
Numbers stand for hits; n = inactive; u = inconclusive; x = no result shown; [ ] = remark or other dose. Unless noted, the call rests on the fitted dose curve; in most records, active means well fitted curve in the direction sought with a large enough effect; inconclusive means small, poorly fitted or top-dose-only effect, or another doubt; inactive means no such curve, though single readings can be large; an effect the other way counts as inactive or inconclusive.

SMILES	POLH inh	WRN helicase inh	POLI inh	PI5P4Ka inh	Pol beta inh	POLK inh
Cc1ccc(OCc2nc(-c3ccc(C(=O)NCCc4ccc(S(N)(=O)=O)cc4)cc3)oc2C)cc1	n	x	79µM	x	n	n
CC(C)=CCC/C(C)=C/CC/C(C)=C/CSc1ccccc1C(=O)O	32µM	x	25µM	x	u	x
COc1cccc(CNC(=O)CCc2c(C)c3cc4c(C)coc4c(C)c3oc2=O)c1	u	x	u	x	25.1µM	n
Cc1cccc(C(=O)Nc2nc3c(s2)CCCC3)c1	n	x	n	x	n	n
CN=c1scc(-c2ccc([N+](=O)[O-])cc2)n1/N=C/c1ccco1	n	n	n	u	n	n
N#Cc1ccc(NC(=O)COCc2cc(-c3ccco3)on2)cc1	n	x	n	x	n	n
CCc1nnc(SCCSc2nnc(CC)n2N)n1N	n	n	n	n	n	n
NS(=O)(=O)c1ccc(-c2ccc(/C=C3\NC(=S)NC3=O)o2)cc1	79µM	n	10µM	-66	n	50µM
CC(=O)Nc1cccc(-c2nc3ccc(NC(C)=O)cc3[nH]2)c1	u	n	u	n	44.7µM	u
CC(C(=O)NC1C(=O)N2C(C(=O)O)=C(CSc3nnnn3C)CSC12)n1cc(Cl)cn1 (stereo not given)	35µM	n	u	n	u	n
CCc1ccc(NC(=O)C(=O)NCC(c2ccc3c(c2)OCO3)N2CCN(C)CC2)cc1 (stereo not given)	n	x	n	x	n	n
CC(C)=C1C(=O)NN(c2ccc(C)c(Cl)c2)C1=O	n	n	79µM	u	u	u
Nc1ncccc1C(=O)OCC(=O)NC1CCCCCC1	79.4µM	n[11.6 µM]	n	u	x	n
COc1ccc(CCC(=O)Nc2c(-c3ccc(N(C)C)cc3)[nH][nH]c2=O)cc1	x	n	x	-60.0	x	x
O=c1nc(Nc2ccccc2)sc2ccc([N+](=O)[O-])cc12	16µM	n	n	n	u	n
Cc1ccc(S(=O)(=O)N2CCCCC2)cc1NC(=O)Cn1ncc(Cl)c(Cl)c1=O	56µM	n	u	-52	x	n
Cc1ccc(N2CCN(C(=O)C3CCN(S(=O)(=O)c4ccc5c(c4)oc(=O)n5C)CC3)CC2C)cc1 (stereo not given)	n	x	n	x	n	u
O=C(Nc1nc2c(s1)CCCC2)c1ccc(Br)s1	n	n	79µM	x	n	n
CCOc1ccccc1NC(=O)Cn1c(=O)n(CCC(=O)NCc2ccc3c(c2)OCO3)c(=O)c2ccccc21	n	x	n	x	n	n
CSCCC(NS(=O)(=O)c1ccc2c(c1)oc(=O)n2C)C(=O)NCc1ccc(Cl)cc1 (stereo not given)	n	x	n	x	n	n
COc1ccc(C(=O)Nc2ccc3oc(-c4ccc(OC)cc4)nc3c2)cc1	n	x	n	x	n	n
Cn1c(SCC(=O)c2ccc(O)c(O)c2)nnc1-c1ccccc1	n	n[11.6 µM]	u	n	n	n
Cc1ccc(C(=O)Sc2cccccc2=O)cc1	n	n	u	n	40µM	n
O=C(Oc1csc(=S)n1C(=O)c1ccccc1)c1ccccc1	n	n	n	-75	n	n
COCCN1CCc2nc(SCC(=O)Nc3ccc(Br)cc3)[nH]c(=O)c2C1	n	x	n	x	n	n
SMILES	POLH inh	WRN helicase inh	POLI inh	PI5P4Ka inh	Pol beta inh	POLK inh
COc1ccc(N2CCN(C(=O)c3cnc(N4CCOCC4)c4ccccc34)CC2)cc1	n	x	n	x	n	n
COc1ccc(C2CC(=O)N3CN(C4CCCCC4)CSC3=C2C#N)c(OC)c1 (stereo not given)	n	x	7.9µM	x	n	n
COc1ccc(NC(=O)CCc2c(C)nn(-c3ccc(N4CCCC4)nn3)c2C)cc1Cl	n	x	n	x	n	n
Cc1cc(C)c2oc(C(=O)Nc3ccc(S(=O)(=O)Nc4ncccn4)cc3)cc(=O)c2c1	n	x	n	x	n	n
COC(=O)c1cc(COc2ccc3c4c(c(=O)oc3c2)CCCC4)c(C)o1	n	n	n	x	n	n
CCOc1ccc(CCNC(=O)CCCn2nc(C)c3sc4ccccc4c3c2=O)cc1OCC	n	x	u	x	n	n
CCc1cccc(NC(=O)CCc2nc3cccnc3n2-c2ccccc2)c1	n	x	n	x	n	n
Cc1c(NC(=O)NC(=O)c2ccc(F)cc2)c(=O)n(-c2ccccc2)n1C	n	n	n	n	n	n
Cc1cc(Cl)nc2nc(Cl)ccc12	x	x	n	x	x	n
COc1ccc(/C=C\c2nc(O)c([N+](=O)[O-])c(=O)[nH]2)cc1O	n	u	n	-74	n	n
CC(=O)Nc1ccc2c(c1)Cc1cc(N3C(=O)C=CC3=O)ccc1-2	n	35µM	u	u	x	n
Cc1cc(N(C)C)cc(C)c1/C=C/c1ccnc2ccccc12	x	x	n	x	x	n
CCOC(=O)c1ccc(NC(=O)N2CCOc3ccccc32)cc1	n	x	n	x	n	n
CCCSc1cc(N2CCOCC2)nc(-c2ccccc2Cl)n1	n	n	n	n	79.4µM	n
O=C(CSC1=NC(=O)C(c2ccccc2)C(=O)N1)Nc1ccccc1[N+](=O)[O-] (stereo not given)	50.1µM	n[11.6 µM]	u	n	u	u
COc1ccc(OC)c(CNC(=O)Cn2ncc3c([nH]c4ccc(C)cc43)c2=O)c1	n	x	n	x	n	n
Cc1nc(NC(N)=S)sc1C(=O)Nc1ccccc1	n	n	n	x	n	n
CC1CCc2sc(-c3n[nH]c(=S)o3)cc2C1 (stereo not given)	n	n	n	-68	n	n
CCCCC(CC)CN=C(N)NC(N)=NCCCCCCN=C(N)NC(N)=NCC(CC)CCCC (stereo not given)	89µM	89µM	u	n	x	u
C#CCOCCOCCOCCNc1nc(N2CCN(C(=O)[C@H](Cc3ccc(O)cc3)n3cc([C@@H](N)C(C)CC)nn3)CC2)nc(N2CCN(C(=O)[C@H](Cc3cc4ccccc4[nH]3)n3cc([C@@H](N)CC(C)C)nn3)CC2)n1 (stereo not given in full)	n	n	79µM	u	28µM	n
Cc1ccc(Cl)cc1NC(=O)C1CCN(C(=O)c2cnn(-c3ccccc3)c2-n2cccc2)CC1	n	x	n	x	n	n
O=C1C(O)=C(O)C(=O)C(O)=C1O	x	x	x	x	x	8.9µM
CC(C)CC(NC(=O)/C(=C\c1ccco1)NC(=O)c1ccco1)C(=O)O (stereo not given)	n	n	n	n	n	n
O=C(O)c1ccccc1N/C=C\[N+](=O)[O-]	u	n	u	n	25.1µM	n
N#CC1=C(S)N(c2ccccc2)C(c2ccc(-c3cc(Cl)ccc3Cl)o2)NC1=O (stereo not given)	n	n	n	n	31.6µM	n
COc1ccc(C(=O)NC(C(=O)OCC(=O)Nc2sccc2C(N)=O)C(C)C)cc1 (stereo not given)	89.1µM	n[11.6 µM]	u	n	x	n
O=C(COC(=O)c1ccccn1)NC1CCCCC1	n	n	n	n	n	n
O=C(NNC(=O)C1C2CCCCC21)c1coc(=O)c(Br)c1 (stereo not given)	50µM	n[11.6 µM]	45µM	u	u	u

Source: PubChem BioAssay
